Molecules are shown by their SMILES. The source made the active and inactive calls. Unless noted, the rule behind the calls is not given here.

Data on nine compounds can be found in PubChem BioAssay.

Assay [1] can be described thus: compound effects on lung adenocarcinoma cell viability – A549, calcein-AM fluorescence, 48 h, basal, profiling panel (AID 1162). Note: test concentration not given here. The conditions noted are these: higher = more signal.
A short description of assay [2]: compound effects on differentiated 3T3-L1 adipocyte viability – cell-based, 3T3-L1 adipocytes, calcein-AM fluorescence, 48 h, basal, profiling panel (AID 1163). Note: test concentration not given here. The conditions noted are these: 3T3-L1 adipocytes viability, higher = more signal.
Assay [3] in a line: compound effects on hepatocellular carcinoma cell viability – HepG2, calcein-AM fluorescence, 48 h, basal, profiling panel (AID 1164). Note: test concentration not given here. The conditions noted are these: higher = more signal.
Assay [4] is described as follows: compound effects on multiple myeloma cell viability – MM1S, calcein-AM fluorescence, 48 h, basal, profiling panel (AID 1165). Note: test concentration not given here. The conditions noted are these: higher = more signal.
Assay [5] is described as follows: calcein-AM signal in unstimulated myeloma cells – cell-based, calcein-AM fluorescence, 48 h, PK04 Diversity Set, profiling panel (AID 1166).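 Note: cells grown under basal conditions without added stimulus; test concentration not given here.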 The conditions noted are these: RPMI8226 myeloma viability, higher = more signal.
Assay [6] can be described thus: JC-1 mitochondrial signal, unstimulated HepG2 cells – cell-based, JC-1 fluorescence, 24 h, 100 nL compound, profiling panel (AID 1167). Note: test concentration not given here. The conditions noted are these: HepG2 mitochondrial potential, higher = more signal.
Assay [7] can be described thus: JC-1 mitochondrial signal, unstimulated adipocytes – cell-based, JC-1 fluorescence, 3T3-L1 adipocytes, 24 h, 100 nL compound, profiling panel (AID 1168). Note: test concentration not given here. The conditions noted are these: JC-1 mitochondrial fluorescence, higher = more signal, called active from +8 up or from −8 down.
A short description of assay [8]: JC-1 mitochondrial signal, unstimulated myeloma cells – cell-based, JC-1 fluorescence, RPMI8226, 24 h, 100 nL compound, profiling panel (AID 1169). Note: test concentration not given here. The conditions noted are these: JC-1 mitochondrial potential fluorescence, higher = more signal.
The nature of assay [9]: JC-1 mitochondrial signal, unstimulated MM1S myeloma – cell-based, JC-1 fluorescence, 24 h, 100 nL compound, profiling panel (AID 1170). Note: test concentration not given here. The conditions noted are these: MM1S mitochondrial potential, higher = more signal.
Assay [10] is described as follows: resazurin metabolic signal in A549 cells – cell-based, resazurin fluorescence, 24 h, PK04 Diversity Set, profiling panel (AID 1171). Note: test concentration not given here. The conditions noted are these: A549 viability, higher = more signal, called active from +8 up or from −8 down. Background: Resazurin is reduced to fluorescent resorufin, in cell work by metabolically active cells.
Assay [11] can be described thus: resazurin metabolic signal in HepG2 cells – cell-based, resazurin fluorescence, 24 h, PK04 Diversity Set, profiling panel (AID 1172). Note: test concentration not given here. The conditions noted are these: HepG2 viability, higher = more signal.
The nature of assay [12]: budding yeast growth changes without added modifier – OD600, strain BY4716, 24 h, basal condition, primary screen (AID 1173). The conditions noted are these: S. cerevisiae BY4716 growth, OD600, 24 h; higher = more signal, called active from +8 up or from −8 down.
Assay [13] can be described thus: viability profiling in MM1S myeloma cells – cell-based, resazurin fluorescence, basal, 24 h, PK04 Diversity Set, profiling panel (AID 1174). Note: test concentration not given here. The conditions noted are these: higher = more signal, called active from +8 up or from −8 down.
Assay [14] addresses Dihydroorotate dehydrogenase (quinone), mitochondrial (Plasmodium falciparum (isolate 3D7)) (UniProt Q08210). Put plainly: inhibition of P. falciparum DHODH – biochemical, C-terminal His tag, absorbance 600 nm, primary screen (AID 1175).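 Note: recombinant parasite enzyme with a five histidine tag at its C terminus; test concentration not given here.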 The conditions noted are these: PfDHODH enzyme, DCIP absorbance 600 nm; higher = more signal, called active from +8 up or from −8 down.
Assay [15] in a line: inhibition of PAO1 biofilm formation – strain PAO1, LB-PBS medium, absorbance 600 nm, primary screen (AID 1176). Note: test concentration not given here. The conditions noted are these: P. aeruginosa PAO1 growth/biofilm, A600, 12 h; higher = more signal.
The nature of assay [16]: growth modulation of vineyard yeast isolate – strain RM11-1a, OD600, basal, 24 h, primary screen (AID 1177).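 Note: cultures grown under basal conditions with no added stressor; test concentration not given here.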 The conditions noted are these: S. cerevisiae RM11-1a growth, OD600, 24 h; higher = more signal, called active from +8 up or from −8 down.
A short description of assay [17]: growth of efflux-deficient E. coli DRC39 – strain DRC39, OD650, 24 h, E. coli filamentation inducers, primary screen (AID 1178).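 Note: growth measured as culture turbidity by optical density at 650 nm; test concentration not given here.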 The conditions noted are these: E. coli DRC39 acrAB, higher = more signal, called active from +8 up or from −8 down.
Assay [18] is described as follows: growth of efflux-deficient E. coli DRC39 – strain DRC39, OD650, 48 h, E. coli filamentation inducers, primary screen (AID 1179).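 Note: screen aims at cell division blockers that make cells filament.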 The conditions noted are these: E. coli DRC39 delta-acrAB growth, higher = more signal, called active from +8 up or from −8 down.
The nature of assay [19]: viability profiling in RPMI8226 myeloma cells – cell-based, resazurin fluorescence, basal, 24 h, PK04 Diversity Set, profiling panel (AID 1180).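 Note: RPMI8826 multiple myeloma cell line at 5000 cells per well; test concentration not given here.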 The conditions noted are these: higher = more signal.
Assay [20] addresses E3 ubiquitin-protein ligase XIAP (Homo sapiens) (UniProt P98170). Put plainly: small molecules binding XIAP protein – biophysical, small-molecule microarray, fluorescence 635 nm, primary screen (AID 1181).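 Note: score merges 667 nm emission and signal to noise over triplicate slides.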 The conditions noted are these: higher = more signal.

Dihydroorotate dehydrogenase (quinone), mitochondrial (Plasmodium falciparum (isolate 3D7)), sequence (Q08210 whole entry, looked up): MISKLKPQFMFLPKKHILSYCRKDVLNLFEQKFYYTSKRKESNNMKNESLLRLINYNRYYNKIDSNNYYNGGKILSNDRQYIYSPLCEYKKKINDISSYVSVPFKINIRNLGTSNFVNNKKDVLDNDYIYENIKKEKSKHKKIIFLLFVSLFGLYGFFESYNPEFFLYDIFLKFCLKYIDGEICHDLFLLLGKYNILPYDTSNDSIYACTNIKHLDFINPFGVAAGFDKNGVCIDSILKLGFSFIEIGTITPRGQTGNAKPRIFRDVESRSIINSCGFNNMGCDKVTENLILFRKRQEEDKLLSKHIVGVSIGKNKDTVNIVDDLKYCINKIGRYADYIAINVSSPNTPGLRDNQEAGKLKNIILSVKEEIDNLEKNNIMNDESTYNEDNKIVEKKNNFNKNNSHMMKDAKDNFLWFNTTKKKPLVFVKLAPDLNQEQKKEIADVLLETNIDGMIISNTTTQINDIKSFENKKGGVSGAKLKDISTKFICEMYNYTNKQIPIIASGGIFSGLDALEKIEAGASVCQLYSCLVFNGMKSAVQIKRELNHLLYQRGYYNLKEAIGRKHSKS
E3 ubiquitin-protein ligase XIAP (Homo sapiens), sequence (P98170 whole entry, looked up): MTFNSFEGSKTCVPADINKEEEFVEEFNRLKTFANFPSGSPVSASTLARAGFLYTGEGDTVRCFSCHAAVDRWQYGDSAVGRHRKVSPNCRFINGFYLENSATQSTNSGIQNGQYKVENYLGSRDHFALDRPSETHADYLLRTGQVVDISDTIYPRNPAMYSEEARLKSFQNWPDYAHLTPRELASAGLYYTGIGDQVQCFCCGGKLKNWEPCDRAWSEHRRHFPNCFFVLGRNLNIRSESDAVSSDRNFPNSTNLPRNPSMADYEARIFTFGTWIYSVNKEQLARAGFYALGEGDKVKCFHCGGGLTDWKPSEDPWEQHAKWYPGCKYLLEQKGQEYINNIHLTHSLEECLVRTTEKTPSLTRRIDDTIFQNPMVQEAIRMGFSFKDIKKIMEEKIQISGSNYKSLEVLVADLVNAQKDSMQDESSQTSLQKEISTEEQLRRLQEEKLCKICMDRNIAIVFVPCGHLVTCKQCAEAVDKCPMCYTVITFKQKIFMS

Take `C[C@@H]1CC[C@H]2C(=O)OC(CN3C(=O)c4ccccc4C3=O)CN2[C@H]1c1ccc(Br)cc1` (stereo not given in full): the z-score is 0.0752 in assay [1]; -0.0986 in assay [2]; 0.182 in [3]; 0.49 in assay [4]; 0.447 in [5]; 0.239 in assay [6]. Further, the z-score in assay [7] is -0.105 (inactive); in assay [8] it was -0.911; in assay [9] it was 1.67; in assay [10], 0.705 (inactive); in assay [11] it was 0.462; in [12] it was -0.501 (inactive). In addition, the z-score in assay [13] was 0.668 (inactive); in assay [15], -0.27 (inactive); in [16], 0.183 (inactive); in assay [17] it was 0.786 (inactive); in assay [18], 0.467 (inactive); in assay [19], 0.685. Moreover, the composite z-score in [14] was 0.639 (inactive); in assay [20] it was -0.0438.

With `CC(CCC(=O)OC[C@H]1O[C@H](C#Cc2ccccc2)C=C[C@@H]1Oc1ccc(C)cc1)=NOC(C)CN1CCCCc2nc(C)c(C)cc21` (stereo not given in full), the z-score is 0.393 in [1]; -0.239 in assay [2]; 0.0574 in assay [3]; -2.15 in assay [4]; -1.73 in [5]; 1.34 in assay [6]. For the same compound, the z-score in assay [7] is -2.02 (inactive); in [8], -0.325; in assay [9] it was -0.737; in assay [10] it was 0.599 (inactive); in [11] it was 0.172; in [12], 0.546 (inactive). For the same compound, the z-score is -0.0229 (inactive) in assay [13]; 0.311 (inactive) in assay [15]; 0.46 (inactive) in assay [16]; 0.125 (inactive) in assay [17]; -0.116 (inactive) in assay [18]; 0.304 in assay [19]. In addition, the composite z-score is -0.669 (inactive) in assay [14] and -0.102 in assay [20].

Turning to `CC(=O)OC[C@H]1O[C@@H](ON=C(C)CCC(=O)OC[C@H]2O[C@H](C#Cc3ccccc3)C=C[C@@H]2Oc2ccc(C)cc2)[C@H](OC(C)=O)[C@@H](OC(C)=O)[C@@H]1OC(C)=O`, the z-score in [1] is 0.16; in assay [2], 0.57; in [3], -0.325; in assay [4], 0.0628; in [5], -0.062; in [6] it was 0.632. Moreover, the z-score is -1.55 (inactive) in assay [7]; 0.393 in assay [8]; 0.69 in [9]; 0.221 (inactive) in assay [10]; 0.0214 in assay [11]; -0.053 (inactive) in [12]. Moreover, the z-score in assay [13] is 0.364 (inactive); in [15], -0.102 (inactive); in [16], 0.0837 (inactive); in [17], 0.297 (inactive); in [18] it was -0.905 (inactive); in assay [19], 0.135. The composite z-score in assay [14] is -0.47 (inactive); in [20], -0.269.

As for `C[C@@H]1C=CCC(=O)OC[C@H](C)C(=O)N[C@@H](Cc2ccccc2)C(=O)OC1`, the z-score in assay [1] is -0.88; in assay [2] it was 2.49; in assay [3], 0.499; in assay [4], -0.295; in [5] it was -0.371; in assay [6] it was 0.662. Besides, the z-score in [7] was 0.55 (inactive); in assay [8], 0.803; in [9], 0.382; in [10], 0.168 (inactive); in assay [11], -0.42; in [12] it was -1.13 (inactive). The z-score in assay [13] was 0.489 (inactive); in assay [15], -0.355 (inactive); in [16], -0.868 (inactive); in assay [17], 0.0826 (inactive); in assay [18], -0.0419 (inactive); in assay [19], 0.394. The composite z-score in [14] is -2.99 (inactive); in assay [20], -0.0669.

In the case of `C[C@H]1CC[C@@H](C(=O)O)N[C@@H]1c1ccc(C#Cc2ccccc2)cc1`, the z-score is -2.1 in assay [1]; 0.196 in assay [2]; -2.28 in assay [3]; -3.57 in assay [4]; -3.49 in assay [5]; -3.46 in assay [6]. Moreover, the z-score in assay [7] is -0.272 (inactive); in assay [8] it was -0.92; in assay [9] it was -1.59; in assay [10], -0.522 (inactive); in assay [11] it was -0.214; in assay [12] it was -19.1 (active). Moreover, the z-score in assay [13] was -0.477 (inactive); in assay [15], -0.446 (inactive); in [16] it was -18.9 (active); in [17], -0.0449 (inactive); in assay [18] it was -0.384 (inactive); in assay [19], 0.0569. In addition, the composite z-score is -1.36 (inactive) in assay [14] and -0.0773 in [20].

For `COC(=O)[C@@H]1CC[C@H](C)[C@@H](c2ccc(C)cc2)N1C(=O)c1ccc(C=NOC[C@@H](O)[C@H]2O[C@@H]3OC(C)(C)O[C@@H]3[C@H]2O)cc1`, the z-score in assay [1] is 0.685; in [2], -0.175; in [3], -0.827; in assay [4], -0.546; in assay [5] it was -0.525; in assay [6], -0.874. Also, the z-score in [7] is -0.269 (inactive); in assay [8], -1; in [9] it was -0.732; in assay [10], -0.089 (inactive); in assay [11], -0.187; in assay [12] it was -0.318 (inactive). The z-score in assay [13] is -1.05 (inactive); in assay [15], 0.642 (inactive); in [16], -0.168 (inactive); in assay [17], 0.507 (inactive); in assay [18], 0.577 (inactive); in [19] it was -0.772. Also, the composite z-score was -0.354 (inactive) in assay [14] and -0.173 in assay [20].

With `C#CCCCON=C1C[C@@H](O)[C@@H](O)[C@@H]2[C@@H]3C(=O)N(C4CCCCC4)C(=O)[C@@H]3CC[C@@H]12`, the z-score is -0.205 in assay [1]; -0.117 in [2]; -0.139 in [3]; 0.183 in [4]; -1.94 in assay [5]; -1.32 in [6]. Further, the z-score was -0.462 (inactive) in assay [7]; -0.0811 in assay [8]; 0.431 in assay [9]; -0.255 (inactive) in assay [10]; -0.673 in assay [11]; -3.17 (inactive) in assay [12]. For the same compound, the z-score in assay [13] was -0.0738 (inactive); in [15], 0.164 (inactive); in assay [16], -1.88 (inactive); in [17], 0.587 (inactive); in assay [18], 0.311 (inactive); in [19], 0.321. The figures for the composite z-score in [14] and in assay [20] were -1.65 (inactive) and -0.392, respectively.

With `CON=C(C)CCN1CCCc2nc(C)c(C)cc21`, the z-score was 0.604 in [1]; 0.542 in assay [2]; 0.926 in [3]; -1.56 in [4]; -0.0679 in assay [5]; 0.791 in [6]. The z-score in [7] is -0.195 (inactive); in assay [8], 0.538; in assay [9], 0.11; in assay [10], 0.161 (inactive); in [11], -0.183; in assay [12], -0.899 (inactive). For the same compound, the z-score is -0.136 (inactive) in assay [13]; 0.0981 (inactive) in [15]; -0.1 (inactive) in assay [16]; 0.213 (inactive) in assay [17]; -1.7 (inactive) in [18]; -0.22 in assay [19]. For the same compound, the composite z-score in [14] was -0.329 (inactive); in assay [20], 0.346.

For the compound `CCc1cc2c(nc1CC)CCN(CCC(C)=NOC(C)CN1CCCCc3nc(C)c(C)cc31)C2` (stereo not given), the z-score is 0.115 in assay [1]; 0.97 in assay [2]; 0.101 in assay [3]; -2.89 in assay [4]; -0.51 in [5]; 6.12 in [6]. The z-score in assay [7] is -1.02 (inactive); in assay [8] it was -0.39; in assay [9], -0.104; in assay [10] it was 0.639 (inactive); in assay [11] it was 0.465; in assay [12], -1.61 (inactive). Moreover, the z-score in [13] is 0.0376 (inactive); in assay [15], 0.417 (inactive); in assay [16], 1.18 (inactive); in assay [17], -0.148 (inactive); in assay [18], -1.83 (inactive); in assay [19], 0.825. Further, the composite z-score in assay [14] was 0.0164 (inactive); in assay [20] it was -0.02.
